Experimental data taken from paper PMC4336329 (PLoS ONE, 2015).
Among all 310,000 compounds or so, about 14,000 (4.5%) showed an effect of 50% or more. The effect is printed as a negative number. The full list was thinned out, with strong results kept by preference.

target: human ether-à-go-go-related gene (hERG) potassium channel (human, UniProt Q12809); experiment: primary screen, population patch clamp on CHO cells stably expressing hERG; higher = less effect of the substance
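Also: peak tail current of the secondary pulse compared with the same well before compound.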

Sequence of human ether-à-go-go-related gene (hERG) potassium channel (Q12809 whole entry, looked up): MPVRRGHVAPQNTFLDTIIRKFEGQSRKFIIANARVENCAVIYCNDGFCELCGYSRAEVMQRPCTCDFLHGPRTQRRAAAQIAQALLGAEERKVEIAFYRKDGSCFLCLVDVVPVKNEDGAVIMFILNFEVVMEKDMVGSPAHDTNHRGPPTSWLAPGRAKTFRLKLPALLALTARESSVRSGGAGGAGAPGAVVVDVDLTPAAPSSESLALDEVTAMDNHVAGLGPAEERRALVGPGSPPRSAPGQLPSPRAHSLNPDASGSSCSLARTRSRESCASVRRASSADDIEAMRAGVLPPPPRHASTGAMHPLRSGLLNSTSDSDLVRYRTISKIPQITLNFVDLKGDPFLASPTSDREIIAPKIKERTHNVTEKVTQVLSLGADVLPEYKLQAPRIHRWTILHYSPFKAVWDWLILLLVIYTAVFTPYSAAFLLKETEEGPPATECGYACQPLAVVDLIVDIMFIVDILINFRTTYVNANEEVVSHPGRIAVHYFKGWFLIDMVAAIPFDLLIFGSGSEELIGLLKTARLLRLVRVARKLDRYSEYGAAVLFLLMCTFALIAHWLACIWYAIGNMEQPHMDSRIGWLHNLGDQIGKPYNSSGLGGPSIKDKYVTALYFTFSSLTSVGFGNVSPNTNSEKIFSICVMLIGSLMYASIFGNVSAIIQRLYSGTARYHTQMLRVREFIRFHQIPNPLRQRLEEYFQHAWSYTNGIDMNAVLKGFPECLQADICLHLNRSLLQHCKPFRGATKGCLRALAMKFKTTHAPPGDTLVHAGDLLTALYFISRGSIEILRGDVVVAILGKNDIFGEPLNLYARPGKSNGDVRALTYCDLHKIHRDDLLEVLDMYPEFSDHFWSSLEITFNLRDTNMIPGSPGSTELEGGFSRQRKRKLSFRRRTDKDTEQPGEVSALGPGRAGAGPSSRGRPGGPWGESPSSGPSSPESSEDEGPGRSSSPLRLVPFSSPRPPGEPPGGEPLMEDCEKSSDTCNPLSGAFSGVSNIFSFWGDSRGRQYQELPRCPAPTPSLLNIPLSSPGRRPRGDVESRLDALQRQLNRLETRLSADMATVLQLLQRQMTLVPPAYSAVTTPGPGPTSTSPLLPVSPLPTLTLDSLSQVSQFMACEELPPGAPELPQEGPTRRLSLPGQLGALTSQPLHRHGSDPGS

Compound | hERG current change (%, negative = inhibition) at 10uM [%]
CCOC(=O)C1(CCOc2ccccc2)CCN(C(=O)c2cncs2)CC1 | -70.7
CCCN1CCN(CCCNC(=O)c2cc3c(s2)-c2c(C)cccc2OC3)CC1 | -85.2
OCC1(CCOc2ccccc2)CCN(Cc2ccncc2)CC1 | -41.5
CSc1nc(N2CCN(C)CC2)c2ccccc2n1 | -49.1
O=C(c1ccccc1)c1ccccc1N/C=C/c1nnnn1-c1ccccc1 | 1.11
Cn1c2ccccc2c(=O)c2cc(C#Cc3ccccn3)ccc21 | -0.776
Cc1ccc(C(=O)NCCNC(=O)c2ccc(C)nc2)cc1 | 5.21
O=C(N/C(=C/c1ccccc1Cl)C(=O)N1CCCC1)c1ccccc1 | -5.15
CCOC(=O)C1=C(CC)Nc2ccccc2N=C1NC(=O)c1oc2ccccc2c1C | 12.6
CN1CCCC(C(O)(c2ccccc2)c2ccccc2)C1 (stereo not drawn) | 16.3
CC(C)CCn1c(CN2CCN(c3cccc(Cl)c3)CC2)nc2c1c(=O)n(C)c(=O)n2C | -5.6
COc1ccc(C(=O)C2CCCN(Cc3cc(C)c(O)c(C)c3)C2)c(OC)c1 (stereo not drawn) | -61
Cc1ccc(S(=O)(=O)Nc2cccc(C(=O)NCC3(N4CCCCC4)CCCCC3)c2)cc1F | -82.6
CCOC(=O)c1c(-c2ccccc2)cn2c(C)cc(C)nc12 | -22.9
CCc1ccc(CN2CCC(N3CCC(C(=O)N4CCCC4)CC3)CC2)o1 | -70
CCOC(=O)C1=C(C)Nc2ccccc2N=C1NC(=O)c1cccc(S(=O)(=O)NCc2ccccc2)c1 | -19.4
CCC(c1nnnn1CCOC)N1CCN(c2nc3ccccc3s2)CC1 (stereo not drawn) | -34.7
COC(=O)c1c(C)c2c(C)cc3ccccn3c-2c1C(=O)OC | -4.02
CCOCCCNC(=S)Nc1ccc2nc(N3CCOCC3)cc(C)c2c1 | -7.68
CCOC(=O)CSc1ccc2nnc(-c3cccnc3)n2n1 | -31
O=C(NCC1CCCO1)c1ccc2ccccc2n1 (stereo not drawn) | -3.04
CC(C)C(=O)N1CCN(c2ccc(NC(=O)c3cccs3)cc2Cl)CC1 | -14.7
Cc1cccc(-n2ncc3c(=O)[nH]c(SCC(=O)NCCC4=CCCCC4)nc32)c1 | 10.9

Compound | hERG current change (%, negative = inhibition) at 10uM [%]
CN(C)S(=O)(=O)N1CCc2ccccc2C1 | 2.94
O=C(CSc1ccc2nnc(CCNC(=O)c3ccccc3)n2n1)NCc1ccccc1 | -8.24
O=C(CN(c1cccc([N+](=O)[O-])c1)S(=O)(=O)c1ccccc1)N1CCCCC1 | -24.8
CCOc1ccc(S(=O)(=O)NCCC(=O)NCC(c2ccco2)N2CCCCC2)cc1 (stereo not drawn) | -17.7
O=C(COc1ccc2c3c(c(=O)oc2c1)CCC3)NC(Cc1ccc(Cl)cc1)C(=O)O (stereo not drawn) | 3.55
O=C(N/N=C/c1ccc(Cl)cc1)c1nc2ccc([N+](=O)[O-])cc2c(=O)[nH]1 | -27.3
Cc1sc(NC(=S)NC(=O)c2ccc(C(C)(C)C)cc2)c(C#N)c1C | 6.48
Cc1c(C(=O)NC2CCCc3ccccc32)oc2ccc(S(=O)(=O)N3CCOCC3)cc12 (stereo not drawn) | -2.45
O=C([O-])c1cc(=O)[nH]c2ccc(S(=O)(=O)Nc3ccc(F)cc3)cc12.[K+] | 23.5
COc1ccc(NC(=O)CSCc2ccc([N+](=O)[O-])cc2)cc1OC | -17.5
CN1CCN(C2=Cc3ccc(Cl)cc3Sc3ccc(F)cc32)CC1.CS(=O)(=O)O.O | -14.8
COc1ccc(-n2cnc3cc(C(=O)N4CCOCC4)ccc32)cc1 | -15.6
CCc1ccc(-c2csc3ncn(Cc4ccc(C(=O)O)cc4)c(=O)c23)cc1 | 4.9
CSCCC(NC(=O)COc1ccccc1)C(=O)N1CCOCC1 (stereo not drawn) | -9.88
CCN1CCN(C(=O)/C=C/c2ccc([N+](=O)[O-])cc2)CC1 | -64.2
COC(=O)N/N=C\c1cc(Br)ccc1OCc1ccccc1 | -6.55
O=C(COc1ccc(-c2ccccc2)cc1)N1CCN(C(=O)c2cccnc2)CC1 | -57.9
O=C(c1ccc2c(=O)n3c(nc2c1)CCCCC3)N1CCN(Cc2ccccc2)CC1 | -2.69
CCN1CCN(C2=C(NS(=O)(=O)c3ccccc3)C(=O)c3ccccc3C2=O)CC1 | -5.21
CCOc1ccc(/C=N/N(C)c2ccccc2)cc1OC | 15.8
CCC(Sc1nnc(-c2ccc(C)c(Cl)c2)n1CC)C(=O)Nc1nccs1 (stereo not drawn) | -20.6
Cc1ccc(-n2c(=O)c(C#N)cc3c(=O)n4cccc(C)c4nc32)cc1 | 1.03
CCCCCN(C(=O)CCC(=O)OCC(=O)c1ccc(C(C)(C)C)cc1)c1c(N)n(CCCC)c(=O)[nH]c1=O | -33.7

Compound | hERG current change (%, negative = inhibition) at 10uM [%]
COCC1CCCCN1Cc1cn[nH]c1-c1ccc2cc(OC)ccc2c1 (stereo not drawn) | -70.2
CSc1cccc(CN2CCN(Cc3ccccc3)C(CCO)C2)c1 (stereo not drawn) | -57.7
CCC1C(=O)CC(c2ccc([N+](=O)[O-])cc2)NC1c1ccc([N+](=O)[O-])cc1 (stereo not drawn) | -76.3
Cc1ccc(NC(=O)C2CCN(C(=O)[C@@H]3Cc4ccccc4CN3)CC2)c(C)c1 | -41.4
Cc1ccc(C(=O)NC(=S)NCCCN2CCOCC2)cc1 | -7.43
Cc1nn(C)c(C)c1CNC(=O)Nc1ccc2c(c1)OCO2 | 12
CCOC(=O)C1(Cc2cccc(OC)c2)CCCN(Cc2nccn2CC)C1 (stereo not drawn) | -30.8
O=Cc1c(Cl)cccc1Cl | 13.9
Cc1cc(Cl)ccc1C(=O)C1CCCN(C(=O)c2ccc3ncccc3c2)C1 (stereo not drawn) | -29.5
COc1ccc(C[C@H]2CN3C(=NC[C@@H]3C(C)C)N2CCNC(=O)CCC2CCCCC2)cc1 | -80.4
Cc1ccc(-n2nc(C)c(NS(=O)(=O)c3ccccc3)c2C)cc1C | -16.9
O=C1CC2(CCN(C(=O)COc3ccccc3F)CC2)Oc2ccccc21 | -49.1
CCCCn1c(NCc2cccs2)nc2ccccc21 | -55.9
CCCCCn1c(CCNC(=O)c2cccs2)nc2ccccc21 | -52.5
CCOc1ccc2[nH]c(=O)c(CN(CCN3CCCC3)C(=S)Nc3ccccc3OC)cc2c1 | -49.7
Cc1ccc(N2C(=O)c3ccccc3C2(O)c2ncc[nH]2)cc1 (stereo not drawn) | 15
CCOc1ccc(N(CC(=O)NCCCOC)S(C)(=O)=O)cc1 | 4.53
c1ccc2c(N3CCCCC3)nc(N3CCCCC3)nc2c1 | -39.1
CCOc1ccc(C(=O)OC2CCCN(C)C2)cc1.Cl (stereo not drawn) | -18.1
Clc1ccc(-c2nc(NCCN3CCOCC3)c3ccccc3n2)cc1 | -15.6
CC1CCCN(CC(O)COC(c2ccccc2)c2ccccc2)C1 (stereo not drawn) | -65
COc1cccc(C(=O)Nc2ncc3c(n2)CC(c2ccc(OC)cc2OC)CC3=O)c1 (stereo not drawn) | -17.3
CC(C)CCN1C(=O)c2ccc(C(=O)OCC(=O)N(C)C3CCS(=O)(=O)C3)cc2C1=O (stereo not drawn) | -8.41

Compound | hERG current change (%, negative = inhibition) at 10uM [%]
COCCCNC(=S)N1CCN(c2ccc([N+](=O)[O-])cc2)CC1 | -68
NC(=O)c1ccc(-n2nnnc2SCC(=O)Nc2ccccc2F)cc1 | 18.9
Cc1ccc(S(=O)(=O)NCC(c2cccnc2)N2CCOCC2)cc1 (stereo not drawn) | 5.12
O=C(NC(=S)NCCCN1CCOCC1)c1ccc(Br)cc1 | -42.9
[Br-].c1ccc(-c2c[n+]3c(n2-c2ccccc2)CCC3)cc1 | -3.72
CCOC(=O)C1(CCOc2ccccc2)CCN(Cc2cccn2-c2cccnc2)CC1 | -51.8
CCOC(=O)C1CCN(c2cc3c(cc2NC(=O)c2cc(OC)ccc2Br)n(C)c(=O)n3C)CC1 | 0.12
COc1ccc(C(=O)NCC(=O)OCC(=O)NCCC2=CCCCC2)cc1 | -12.7
CCOc1ccc(-c2c[n+]3c(n2-c2ccccc2)CCCCC3)cc1.[Br-] | -64.7
O=C(NCc1cccnc1)Nc1ccc2c(c1)OCO2 | -7.04
COC(=O)c1ccc(CSc2nnc3n(Cc4ccccc4OC)c(=O)c4ccccc4n23)o1 | -19.3
CCCCNC(=S)N(C)/N=C/c1ccc(OCc2ccc(C(=O)OC)cc2)c(OC)c1 | 11.8
CN1CCc2c(sc(NC(=O)Cc3ccccc3)c2C(N)=O)C1.Cl | -16.2
COC(=O)c1ccc(N2CCN(S(=O)(=O)c3ccccc3)CC2)c([N+](=O)[O-])c1 | -14.1
O=C(CCc1c[nH]c2ccccc12)N/N=C/c1ccc2c(c1)OCO2 | 6.33
C=CCN(c1ccccc1)S(=O)(=O)c1cccc(C(=O)NCC(c2ccccc2OC)N2CCCC2)c1 (stereo not drawn) | -70.5
CCc1ccc(NS(=O)(=O)c2ccc3[nH]cc(C(=O)NCC4CCCO4)c(=O)c3c2)cc1 (stereo not drawn) | 15.4
Cc1ccc(C2(C(F)(F)F)N=C3Sc4cc(C)cc(C)c4N3C(=O)N2)cc1 (stereo not drawn) | -4.05
Cc1ccc(C(C(=O)NCc2ccccc2)N(C(=O)c2csnn2)c2cccc3ccccc23)o1 (stereo not drawn) | -13.2
CC(C)N(CCc1ccncc1)C(=S)Nc1cccc(Cl)c1 | -71.3
Oc1sc(C=Nc2ccccc2)c2ccccc12 | 7.99
